This is an account of results in PubChem BioAssay (NCI).

Test [1] can be described thus: NCI Yeast Anticancer Drug Screen. Data for the rad50 strain (AID 155).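 Further: 0% = growth of vehicle-only cultures of the same strain.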 The settings on record: S. cerevisiae rad50 strain growth inhibition, active compounds read high. A digest of the protocol: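 Inhibition values express reduced yeast growth in compound-treated cultures relative to vehicle-treated controls.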
Test [2] is described as follows: NCI Yeast Anticancer Drug Screen. Data for the mec2-1 strain (AID 157). The settings on record: S. cerevisiae mec2-1 strain, active compounds read high. A digest of the protocol: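 Yeast mec2-1 mutant treated with compound. Readout: growth inhibition vs vehicle controls.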
Test [3] is described as follows: NCI Yeast Anticancer Drug Screen. Data for the sgs1 mgt1 strain (AID 161).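 Further: 0% = growth of cultures given vehicle only.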 The settings on record: S. cerevisiae sgs1 mgt1 strain, active compounds read high. A digest of the protocol:
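Test agents were incubated with a DNA-repair-mutant yeast strain. Growth was then read and compared against vehicle-treated controls.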

The nature of test [4]: NCI Yeast Anticancer Drug Screen. Data for the cln2 rad14 strain (AID 165).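 Further: 0% = growth equal to vehicle treated cultures.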 The settings on record: S. cerevisiae cln2 rad14 strain, active compounds read high. A digest of the protocol: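 cln2 rad14 yeast strain; compound exposure; growth inhibition read vs vehicle controls.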
The nature of test [5]: NCI Yeast Anticancer Drug Screen. Data for the bub3 strain (AID 167). The settings on record: S. cerevisiae bub3 mutant strain, active compounds read high. The method, boiled down:
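Steps: expose the mutant yeast strain to compound; grow alongside vehicle-treated cultures; measure growth; express inhibition against the vehicle cultures.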

A short description of test [6]: NCI Yeast Anticancer Drug Screen. Data for the mlh1 rad18 strain (AID 175). The settings on record: S. cerevisiae mlh1 rad18 strain growth inhibition, active compounds read high. The method, boiled down:
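Yeast w/ defined DNA-repair lesions; compound exposure; growth vs vehicle controls → % inhibition.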

[7] abbreviates: at 5.0 µM (retest, dose inferred, filed as 0.5).
Where [8] appears, read: at 50.0 µM (retest, dose inferred, filed as 5.0).

Each structure is given as a SMILES string. About 79,000 compounds went through this panel and 15% of them were active in at least one assay; those are over-represented in the sample as a whole. Unmarked numbers belong to inactive results. Activity calls are given as the source filed them. No stated cut-off is given here; in the data, active means growth inhibition above about 70%; inactive means the rest.

Take `CNc1ncnc2nc(C)[nH]c12`: the growth inhibition in test [1] (setting [7]) was 0%; in test [1] (setting [8]) it was 20%; in test [2] (setting [7]), -3%; in test [2] (setting [8]), 3%; in test [3] (setting [7]), 0%; in test [3] (setting [8]) it was 16%. The growth inhibition in test [4] (setting [7]) is 2%; in test [4] (setting [8]), -4%; in test [5] (setting [7]), 1%; in test [5] (setting [8]), 2%; in test [6] (setting [7]), -13%; in test [6] (setting [8]), 16%.
With `c1csc(-c2[nH]nc3c2CCc2ccccc2-3)c1`, the growth inhibition was 19% in test [1] (setting [7]); 97% (active) in test [1] (setting [8]); 98.3% (active) in test [1] (at 50.0 µM); -2% in test [3] (setting [7]); 98% (active) in test [3] (setting [8]); 97.6% (active) in test [3] (at 50.0 µM). In addition, the growth inhibition in test [4] (setting [7]) is -6%; in test [4] (setting [8]), 96% (active); in test [4] (at 50.0 µM) it was 98.5% (active); in test [5] (setting [7]), 18%; in test [5] (setting [8]), 98% (active); in test [5] (at 50.0 µM), 97.1% (active). In addition, the growth inhibition in test [6] (setting [7]) was -3%; in test [6] (setting [8]), 97% (active); in test [6] (at 50.0 µM) it was 98.8% (active).
As for `COc1ccc2nc3c4c(nccc4c2c1)-c1ncccc1C3=O`, the growth inhibition in test [1] (setting [7]) is 93% (active); in test [1] (setting [8]) it was 97% (active); in test [1] (at 50.0 µM) it was 89.2% (active); in test [3] (setting [7]), 43%; in test [3] (setting [8]), 97% (active); in test [3] (at 50.0 µM) it was 90.8% (active). The growth inhibition was 61% in test [4] (setting [7]); 97% (active) in test [4] (setting [8]); 90.6% (active) in test [4] (at 50.0 µM); 58% in test [5] (setting [7]); 96% (active) in test [5] (setting [8]); 89.5% (active) in test [5] (at 50.0 µM). Moreover, the growth inhibition in test [6] (setting [7]) is 93% (active); in test [6] (setting [8]) it was 97% (active); in test [6] (at 50.0 µM), -43%.
With `O=C1C=CC2C3C(=O)N(c4ccccc4)C(=O)C3C1N2Cc1ccccc1` (stereo not drawn), the growth inhibition in test [1] (setting [7]) is 18%; in test [1] (setting [8]), 48%; in test [2] (setting [7]), 18%; in test [2] (setting [8]) it was 58%; in test [3] (setting [7]), 50%; in test [3] (setting [8]) it was 70% (active). The growth inhibition is 69.2% in test [3] (at 50.0 µM); 21% in test [4] (setting [7]); 56% in test [4] (setting [8]); 43.2% in test [4] (at 50.0 µM); 24% in test [5] (setting [7]); 78% (active) in test [5] (setting [8]). Further, the growth inhibition is 61.9% in test [5] (at 50.0 µM), 51% in test [6] (setting [7]) and 79% (active) in test [6] (setting [8]).
In the case of `O=C1/C(=C\c2ccc([N+](=O)[O-])cc2)CS(=O)(=O)C/C1=C/c1ccc([N+](=O)[O-])cc1`, the growth inhibition in test [1] (setting [7]) is 81% (active); in test [1] (setting [8]), 96% (active); in test [2] (setting [7]), 97% (active); in test [2] (setting [8]), 98% (active); in test [3] (setting [7]), 93% (active); in test [3] (setting [8]) it was 96% (active). Further, the growth inhibition in test [3] (at 50.0 µM) is 87.2% (active); in test [4] (setting [7]), 91% (active); in test [4] (setting [8]) it was 97% (active); in test [4] (at 50.0 µM), 86.8% (active); in test [5] (setting [7]), 97% (active); in test [5] (setting [8]), 99% (active). Moreover, the growth inhibition in test [5] (at 50.0 µM) is 87.6% (active); in test [6] (setting [7]), 94% (active); in test [6] (setting [8]), 96% (active).
Take `c1ccc(-c2nc(N=C3N=c4ccccc4=N3)[nH]c2-c2ccccn2)nc1`: the growth inhibition is 59% in test [1] (setting [7]); 96% (active) in test [1] (setting [8]); 75.1% (active) in test [1] (at 50.0 µM); 36% in test [3] (setting [7]); 84% (active) in test [3] (setting [8]); 49% in test [4] (setting [7]). Also, the growth inhibition in test [4] (setting [8]) was 93% (active); in test [5] (setting [7]), 58%; in test [5] (setting [8]) it was 80% (active); in test [6] (setting [7]) it was 49%; in test [6] (setting [8]), 98% (active); in test [6] (at 50.0 µM), 75.5% (active).
In the case of `CC1(c2ccc(O)cc2)CCC(C(C)(C)c2ccc(O)cc2)CC1` (stereo not drawn), the growth inhibition in test [1] (setting [7]) was 41%; in test [1] (setting [8]) it was 99% (active); in test [1] (at 50.0 µM), 90.5% (active); in test [2] (setting [7]), 46%; in test [2] (setting [8]) it was 100% (active); in test [2] (at 50.0 µM), 91.9% (active). In addition, the growth inhibition in test [3] (setting [7]) was 80% (active); in test [3] (setting [8]) it was 97% (active); in test [4] (setting [7]), 60%; in test [4] (setting [8]) it was 97% (active); in test [5] (setting [7]), 89% (active); in test [5] (setting [8]), 96% (active). In addition, the growth inhibition in test [6] (setting [7]) is 44%; in test [6] (setting [8]), 100% (active); in test [6] (at 50.0 µM), 91.1% (active).
In the case of `C=[CH][Sn]([CH]=C)([O]c1cccc2cccnc12)[O]c1cccc2cccnc12`, the growth inhibition in test [1] (setting [7]) is 27%; in test [1] (setting [8]), 36%; in test [1] (at 50.0 µM), 87.3% (active); in test [3] (setting [7]) it was 91% (active); in test [3] (setting [8]), 98% (active); in test [3] (at 50.0 µM), 82.8% (active). Also, the growth inhibition is 87% (active) in test [5] (setting [7]); 98% (active) in test [5] (setting [8]); 89.8% (active) in test [5] (at 50.0 µM); 30% in test [6] (setting [7]); 60% in test [6] (setting [8]); 87.7% (active) in test [6] (at 50.0 µM).
In the case of `CC1OC(OC2C(OC3CCC4(C)C(CCC5(C)C4CC=C4C6CC(C)(C)CCC6(C(=O)O)CCC45C)C3(C)CO)OCC(O)C2O)C(O)C(O)C1O` (stereo not drawn), the growth inhibition in test [1] (setting [7]) is 94% (active); in test [1] (setting [8]) it was 99% (active); in test [1] (at 50.0 µM), 89.5% (active); in test [2] (setting [7]) it was 87% (active); in test [2] (setting [8]), 100% (active); in test [2] (at 50.0 µM), 89.8% (active). Moreover, the growth inhibition was 89% (active) in test [4] (setting [7]); 98% (active) in test [4] (setting [8]); 88.5% (active) in test [4] (at 50.0 µM); 97% (active) in test [5] (setting [7]); 99% (active) in test [5] (setting [8]); 87.7% (active) in test [5] (at 50.0 µM). Moreover, the growth inhibition is 93% (active) in test [6] (setting [7]), 98% (active) in test [6] (setting [8]) and 88.2% (active) in test [6] (at 50.0 µM).
`CC(C)CNC(=O)C(C)O` (stereo not drawn): the growth inhibition is 13% in test [1] (setting [7]); 88% (active) in test [1] (setting [8]); 2% in test [2] (setting [7]); 18% in test [2] (setting [8]); 4% in test [3] (setting [7]); 40% in test [3] (setting [8]). Further, the growth inhibition in test [4] (setting [7]) is 2%; in test [4] (setting [8]) it was 14%; in test [5] (setting [7]) it was 0%; in test [5] (setting [8]) it was 7%; in test [6] (setting [7]), 12%; in test [6] (setting [8]), 40%.
On to `O=C(CO)NCCO`, for which the growth inhibition in test [1] (setting [7]) is 1%; in test [1] (setting [8]) it was 0%; in test [2] (setting [7]) it was 3%; in test [2] (setting [8]), 5%; in test [3] (setting [7]), -2%; in test [3] (setting [8]) it was 2%. In addition, the growth inhibition in test [4] (setting [7]) is 5%; in test [4] (setting [8]), -2%; in test [5] (setting [7]) it was 5%; in test [5] (setting [8]), -5%; in test [6] (setting [7]), 0%; in test [6] (setting [8]) it was 2%.
On to `CCCCCCN(CCCCCC)CCCCCCCCCCCO`, for which the growth inhibition was 15% in test [1] (setting [7]); 98% (active) in test [1] (setting [8]); 7% in test [2] (setting [7]); 98% (active) in test [2] (setting [8]); 10% in test [3] (setting [7]); 99% (active) in test [3] (setting [8]). The growth inhibition in test [4] (setting [7]) is 12%; in test [4] (setting [8]), 98% (active); in test [5] (setting [7]), 16%; in test [5] (setting [8]), 99% (active); in test [6] (setting [7]), 11%; in test [6] (setting [8]) it was 94% (active).
Regarding `CCOS(=O)(=O)CC(C)(C)C`, the growth inhibition in test [1] (setting [7]) is 7%; in test [1] (setting [8]) it was 92% (active); in test [2] (setting [7]), 3%; in test [2] (setting [8]) it was 80% (active); in test [3] (setting [7]), 8%; in test [3] (setting [8]) it was 59%. For the same compound, the growth inhibition in test [4] (setting [7]) is -1%; in test [4] (setting [8]), 13%; in test [5] (setting [7]), 4%; in test [5] (setting [8]), 68%; in test [6] (setting [7]), -21%; in test [6] (setting [8]), 86% (active).
Consider `Oc1ccc(/C=C/c2ccc(Cl)cc2)cc1`, for which the growth inhibition was -26% in test [1] (setting [7]); 97% (active) in test [1] (setting [8]); 5% in test [2] (setting [7]); 98% (active) in test [2] (setting [8]); 4% in test [3] (setting [7]); 97% (active) in test [3] (setting [8]). In addition, the growth inhibition is 7% in test [4] (setting [7]); 97% (active) in test [4] (setting [8]); 10% in test [5] (setting [7]); 98% (active) in test [5] (setting [8]); 13% in test [6] (setting [7]); 96% (active) in test [6] (setting [8]).
For `CCC(C)(C)N(CC(=O)O)CC(=O)O`, the growth inhibition is -6% in test [1] (setting [7]); -1% in test [1] (setting [8]); 2% in test [2] (setting [7]); -5% in test [2] (setting [8]); 2% in test [3] (setting [7]); -1% in test [3] (setting [8]). In addition, the growth inhibition is 4% in test [4] (setting [7]); -2% in test [4] (setting [8]); 3% in test [5] (setting [7]); -1% in test [5] (setting [8]); -6% in test [6] (setting [7]); 17% in test [6] (setting [8]).
